PMC4102417

Each compound was assayed on murine 3T3 fibroblasts (assay: primary screen, percent viability or growth; higher = less effect of the substance).
Experimental: Similarly, for measuring the cytotoxicity concentration (CC50) for 3T3 fibroblast cells, cultures were incubated with drugs for 72 hours and developed using Alamar Blue (Alamar Biosciences Inc, Sacramento, CA) as previously described.

| Structure (SMILES) | Mammalian (3T3) cell % growth at 10 uM |
| --- | --- |
| O=c1c(O)c(-c2ccccc2)oc2ccccc12 | 85.7% |
| C=CC(C1=CC(=O)C(OC)=CC1=O)c1ccccc1 (stereo not shown) | 0.9% |
| COc1cc2ccc(=O)oc2c(O)c1O | 100% |
| CO[C@H]1C[C@H](O[C@H]2[C@H](C)[C@@H](O[C@@H]3O[C@H](C)C[C@H](N(C)C)[C@H]3O)[C@@H](C)C[C@@]3(CO3)C(=O)[C@H](C)[C@@H](O)[C@@H](C)[C@@H](C)OC(=O)[C@@H]2C)O[C@@H](C)[C@@H]1O.O=P(O)(O)O | 100% |
| CC(=O)OC1CC2C(C)(C)C(=O)C=CC2(C)C2CCC3(C)C(=CC(=O)OC3c3ccoc3)C12C (stereo not shown) | 56.1% |
| COc1cc(O)c(C(=O)/C=C/c2ccc(OC)c(O)c2)c(OC)c1 | 6% |
| CC12C=CC(=O)C=C1CCC1C2CCC2(C)C(=O)CCC12 (stereo not shown) | 72.1% |
| CC(Cc1cccc(C(F)(F)F)c1)NCCOC(=O)c1ccccc1 (stereo not shown) | 96.6% |
| C=CC(C1=CC(=O)C(OC)=CC1=O)c1ccc(O)cc1 (stereo not shown) | 94.8% |
| NCCCCNCCCN | 41% |
| OCCN1CCN(CCCN2c3ccccc3Sc3ccc(C(F)(F)F)cc32)CC1 | 100% |
| NC(=O)c1cc([N+](=O)[O-])cc([N+](=O)[O-])c1 | 97.2% |
| CC(=O)Oc1ccc(/C=C/c2cc(OC(C)=O)cc(OC(C)=O)c2)cc1 | 31.6% |
| O=C(/C=C/c1ccc(O)c(O)c1)OCCc1ccccc1 | 1.4% |
| Cl.OC(c1cc(C(F)(F)F)nc2c(C(F)(F)F)cccc12)C1CCCCN1 (stereo not shown) | 94.7% |
| CCC1(O)CC(OC2CC(N(C)C)C(O)C(C)O2)c2c(cc3c(c2O)C(=O)c2c(O)ccc(O)c2C3=O)C1C(=O)OC (stereo not shown) | 0.8% |
| Oc1ccc(/C=C\c2cc(O)cc(O)c2)cc1 | 24.8% |

| Structure (SMILES) | Mammalian (3T3) cell % growth at 10 uM |
| --- | --- |
| Cl.Cl.O=C1c2c(O)ccc(O)c2C(=O)c2c(NCCNCCO)ccc(NCCNCCO)c21 | 14% |
| O=c1c(-c2cc(O)c(O)c(O)c2)coc2cc(O)c(O)c(O)c12 | 73.7% |
| CC(C)COCC(CN(Cc1ccccc1)c1ccccc1)N1CCCC1.Cl (stereo not shown) | 89.6% |
| COc1cccc(O)c1O | 1.2% |
| CN1CCCC(n2nc(Cc3ccc(Cl)cc3)c3ccccc3c2=O)CC1.Cl (stereo not shown) | 95.1% |
| COc1ccc2c(c1)[nH]c1c(C)nccc12 | 87.2% |
| CCCCC(CC)CNC(=N)NC(=N)NCCCCCCNC(=N)NC(=N)NCC(CC)CCCC.Cl.Cl (stereo not shown) | 12.3% |
| COc1cc2c(cc1OC)C1C(=O)c3ccc4oc(C(C)C)cc4c3OC1CO2 (stereo not shown) | 39.7% |
| COc1cc(OC)c2c(=O)c(O)c(-c3ccc(OC)c(OC)c3)oc2c1 | 39.6% |
| O=c1c(O)c(-c2ccc(O)c(O)c2)oc2c(O)c(O)cc(O)c12 | 54.6% |
| CCC1(O)C(=O)OCc2c1cc1n(c2=O)Cc2cc3cc(O)ccc3nc2-1 (stereo not shown) | 23.9% |
| C=CC(C)(O)CCC1C(=C)CCC2C(C)(CO)CCCC12C (stereo not shown) | 86.1% |
| N[C@H](C(=O)O)[C@@H]1CC(Cl)=NO1 | 48.2% |
| CCCCc1oc2ccccc2c1C(=O)c1cc(I)c(OCCN(CC)CC)c(I)c1.Cl | 86.7% |
| CC(C)C(C)/C=C/C(C)C1CCC2C3=CC=C4CC(O)CCC4(C)C3CCC21C (stereo not shown) | 99.6% |
| CCN(CCCCOC(=O)c1ccc(OC)c(OC)c1)C(C)Cc1ccc(OC)cc1 (stereo not shown) | 92.3% |
| CC1=CC(=O)C2C(C)(C)CCCC2(C)C1(O)CCc1ccoc1 (stereo not shown) | 75.8% |
